# The whole screen tested about 310,000 compounds, of which about 14,000 (4.5%) showed an effect of 50% or more. The effect is printed as a negative number. Only a selection was taken, and strong results are over-represented in it overall.
# Biological target: human ether-à-go-go-related gene (hERG) potassium channel (human, UniProt Q12809)
# Experiment: primary screen, population patch clamp on CHO cells stably expressing hERG; higher = less effect of the substance
# 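Also: peak tail current of the secondary pulse compared with the same well before compound.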
# Chain of human ether-à-go-go-related gene (hERG) potassium channel (Q12809 whole entry, looked up): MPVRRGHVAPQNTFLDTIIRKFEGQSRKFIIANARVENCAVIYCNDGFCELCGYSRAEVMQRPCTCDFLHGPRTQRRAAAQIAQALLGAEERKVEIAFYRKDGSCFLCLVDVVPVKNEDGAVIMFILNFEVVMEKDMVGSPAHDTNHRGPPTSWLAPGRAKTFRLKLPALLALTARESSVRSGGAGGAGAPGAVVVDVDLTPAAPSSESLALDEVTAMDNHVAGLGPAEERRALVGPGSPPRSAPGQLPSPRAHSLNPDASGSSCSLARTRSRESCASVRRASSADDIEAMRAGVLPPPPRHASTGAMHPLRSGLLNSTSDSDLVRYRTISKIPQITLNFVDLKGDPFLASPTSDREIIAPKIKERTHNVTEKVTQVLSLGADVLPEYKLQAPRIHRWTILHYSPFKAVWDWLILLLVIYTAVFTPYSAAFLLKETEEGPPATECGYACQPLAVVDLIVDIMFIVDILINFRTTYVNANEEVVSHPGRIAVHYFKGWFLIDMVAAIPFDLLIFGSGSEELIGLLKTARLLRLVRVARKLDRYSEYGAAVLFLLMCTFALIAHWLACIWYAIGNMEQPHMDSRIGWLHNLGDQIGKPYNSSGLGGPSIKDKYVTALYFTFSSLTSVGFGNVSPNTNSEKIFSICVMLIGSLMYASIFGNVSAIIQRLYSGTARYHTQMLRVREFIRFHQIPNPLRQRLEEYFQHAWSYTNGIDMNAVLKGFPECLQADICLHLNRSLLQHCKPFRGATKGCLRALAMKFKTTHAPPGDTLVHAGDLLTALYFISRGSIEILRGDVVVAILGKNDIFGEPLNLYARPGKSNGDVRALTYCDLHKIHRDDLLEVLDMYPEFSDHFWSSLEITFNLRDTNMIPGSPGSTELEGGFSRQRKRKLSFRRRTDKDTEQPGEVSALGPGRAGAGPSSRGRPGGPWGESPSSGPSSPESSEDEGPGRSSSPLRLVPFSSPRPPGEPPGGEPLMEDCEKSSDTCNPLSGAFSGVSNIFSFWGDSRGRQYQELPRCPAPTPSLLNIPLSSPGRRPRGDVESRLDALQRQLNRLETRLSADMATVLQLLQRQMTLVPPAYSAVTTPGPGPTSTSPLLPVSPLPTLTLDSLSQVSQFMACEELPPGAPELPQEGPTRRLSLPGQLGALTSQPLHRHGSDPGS
row,SMILES,"hERG current change (%, negative = inhibition) at 10uM"
1,CCOC(=O)C1(Cc2cccc(Cl)c2)CCCN(C(=O)c2cc(C)on2)C1 (stereo not drawn),-9.8%
2,CC(OC(=O)CCc1nc2ccccc2[nH]c1=O)c1ccccc1 (stereo not drawn),-5.1%
3,CC(C)C(=O)Nc1ccc2c(c1)nc(CCN1CCCCC1)n2C,-0.778%
4,Cn1nc(C(=O)N2CCCC2)c2ccccc2c1=O,23%
5,O=C(CN1CCCCC1)Nc1ccc(N2CCCCCC2)cc1.O=C(O)C(=O)O,-88.7%
6,CCOC(=O)c1cnc2ccc(Br)cc2c1NCCO,-9.88%
7,Cc1cc(=O)n2nc(N3CCC(C(=O)NCc4cccc(Br)c4)CC3)sc2n1,-51.4%
8,O=C(CCC(=O)c1ccc(Br)cc1)Nc1ccc(F)cc1,23.7%
9,CCOc1ccccc1/C=C/C(=O)NCC(=O)N1CCC(N(C)C2CCCCC2C)CC1 (stereo not drawn),-54.7%
10,CCN(CC(=O)Nc1cccc(OC)c1)C(=O)c1cccc(S(=O)(=O)N2CCc3ccccc32)c1,-1.63%
11,Cc1cc(-c2nnc(SCC(=O)Nc3cccc(Cl)c3)n2N)n[nH]1,-71.9%
12,Cc1ccc(C)c(N2CCN(C(=O)CCCCn3c(=O)[nH]c4ccccc4c3=O)CC2)c1,-25.2%
13,Cc1cn2c(-c3ccncc3)nnc2s1,7.96%
14,CCN(CC)CCn1c(NCc2ccc(OC)cc2)nc2ccccc21,-65.5%
15,Cc1ccc(S(=O)(=O)N(C)C)cc1[N+](=O)[O-],-4.14%
16,O=C(COC(=O)C1=COCCO1)Nc1ccc(F)c(F)c1,-1.21%
17,O=C(O)c1cccc(N2C(=O)c3cccc4cccc(c34)C2=O)c1,12.7%
18,Cc1ccc(NC(=S)NC2CCCC2)cc1C,14.8%
19,Cc1ccc(-c2nnc(N3CCN(C(=O)CN4C(=O)c5ccccc5C4=O)CC3)c3ccccc23)cc1,6.37%
20,Cc1cc(O)cc(=O)n1Cc1ccccc1,12%
21,CCS(=O)(=O)Nc1ccc(C2=NN(C(=O)c3ccco3)C(c3ccco3)C2)cc1 (stereo not drawn),-7.66%
22,O=C(CCSc1ccc(Cl)cc1)NCc1ccncc1,-32.7%

row,SMILES,"hERG current change (%, negative = inhibition) at 10uM"
1,CCN(CC)CCNC(=O)Cn1nc(-c2ccccc2)c2ccccc2c1=O,-31%
2,Cc1cccc(Nc2nc(N)nc(CN3CCN(C)CC3)n2)c1,-39.2%
3,O=C(COC(=O)CNC(=O)c1ccc(Cl)cc1)Nc1ncc(C(F)(F)F)cc1Cl,-31.8%
4,Cc1ccc(-c2cc(=O)c3ccccc3[nH]2)cc1,13.6%
5,CCCC(=O)c1ccc(N2CCCC2)c(F)c1,6.96%
6,Cc1ccc(C(=O)N2CCN(c3ccc([N+](=O)[O-])cc3)CC2)o1,-80.2%
7,Cc1[nH]c2ccccc2c1CN1CCc2ccccc2C1,-12.9%
8,CC1=CC(c2ccccc2)n2nc(N3C(=O)C4CC=CCC4C3=O)nc2N1 (stereo not drawn),-7.93%
9,COc1ccc(S(=O)(=O)NC2CCCC2)cc1C(N)=O,4.15%
10,COC(=O)c1ccc(N2CCN(C)CC2)c(NC(=O)c2ccc(-c3ccc(Cl)cc3)o2)c1,7.11%
11,Cl.O=S(=O)(NCC(c1ccco1)N1CCCCC1)c1ccccc1C(F)(F)F (stereo not drawn),-6.8%
12,Cc1sc2ncnc(NCC(c3ccccc3)N(C)C)c2c1C (stereo not drawn),-40.1%
13,COc1ccccc1N1CCN(Cc2cccc(OC)c2O)CC1,-64.9%
14,CSc1nc(C)c2c(n1)N(c1ccc(F)cc1)CC2,19.8%
15,Nc1ccc(N2CCOCC2)c(Cl)c1,1.49%
16,COC(=O)c1ccc(CSc2nc(C)nc3c2c(=O)n(C)c(=O)n3C)o1,14.7%
17,O=C(CSc1ccccc1)N1CCN(S(=O)(=O)c2ccccc2F)CC1,-23.9%
18,COc1ccc(S(=O)(=O)N2CCC(C(=O)NCc3ccco3)CC2)cc1,-25.4%
19,Cc1cccn2c(=O)c(/C=C(\C#N)S(=O)(=O)c3ccccc3)c(N3CCC(C(N)=O)CC3)nc12,-75.4%
20,CCOC(=O)C1(CCc2ccccc2)CCN(Cc2cccc3nccnc23)CC1,-60.5%
21,CCOC(=O)C1CCN(C/C=C/c2ccccc2OC)CC1,-20.5%
22,COc1ccc(C(=O)/C(=C\c2ccco2)N2C=CC=CC2=C(C#N)C#N)cc1,-72%

row,SMILES,"hERG current change (%, negative = inhibition) at 10uM"
1,CCCn1c(-c2cc(OC)c(OC)c(OC)c2)nc2c1c(=O)[nH]c(=O)n2Cc1ccccc1,5.09%
2,CC(NC(=O)Cc1cccs1)c1ccccc1 (stereo not drawn),24.5%
3,OCC1(Cc2ccccc2)CCCN(C2CCCC2)C1 (stereo not drawn),-8.01%
4,COc1cccc(CC(=O)OC(C)C(=O)NCc2ccc3c(c2)OCO3)c1 (stereo not drawn),-3.97%
5,O=C(CCn1cnc2ccccc2c1=O)Nc1ccc2c(c1)OCCO2,15.1%
6,O=C(NNC(=S)NCc1ccc(Cl)cc1)c1ccc2c(c1)OCO2,6.73%
7,Cc1cc(C)c2sc(N(CCN(C)C)C(=O)c3cc(Cl)sc3Cl)nc2c1.Cl,9.32%
8,CCN1CCN(C(c2ccccc2F)c2nnnn2Cc2ccc3c(c2)OCO3)CC1.Cl (stereo not drawn),-37.6%
9,COc1ccc2[nH]cc(C(O)CN3CCC(C(N)=O)CC3)c2c1 (stereo not drawn),12%
10,Cc1cc2c(cc1S(=O)(=O)N1CCCC1)n(C)c(=O)c(=O)n2C,-4.62%
11,Cc1cc2c(=O)n(CC(=O)N3CCN(c4ccc(F)cc4)CC3)cnc2s1,-12.4%
12,CCCCOC(=O)Nc1cccc(Cl)c1C,-15.6%
13,c1ccc(Oc2ccc(-c3ccnc4ncnn34)cc2)cc1,10.7%
14,CC1(C)Oc2ccc3ccc(=O)oc3c2C(/C=N/O)C1=O (stereo not drawn),3.87%
15,CCN(CC)C(=O)N1CCc2ccccc21,0.177%
16,COc1ccc(C2=NNC(c3ccco3)=Nc3ccc(F)cc32)cc1,-10.8%
17,CCc1nc(N2CCCCC2)c2oc3ccccc3c2n1.Cl,6.57%
18,Cc1ccc(S(=O)(=O)NCC(=O)N(CC2CCCO2)C(C(=O)NC2CCCCC2)C(C)C)cc1 (stereo not drawn),-52.7%
19,CS(=O)(=O)N(CC(=O)N1CCCCC1)c1cccc(F)c1,13%
20,COc1ccc(-n2ncc3c2CC(C)(C)CC3NC(=O)c2ccnn2C)cc1 (stereo not drawn),-78%
21,COc1ccc(-c2nc3c(s2)CN(S(C)(=O)=O)CC3)cc1OC,15.2%
22,COc1ccc(C2c3ccc4ccccc4c3Oc3ncn(CCCO)c(=N)c32)cc1OC (stereo not drawn),-62.3%

row,SMILES,"hERG current change (%, negative = inhibition) at 10uM"
1,Cc1ccc(NC(=O)CN(C)C(=O)C(C)OC(=O)CNC(=O)c2ccc(Cl)c([N+](=O)[O-])c2)cc1 (stereo not drawn),-43%
2,O=C(Nc1ccccc1N1CCCC1)c1ccc([N+](=O)[O-])o1,5.51%
3,CCOC(=O)C1=C(CN2CCN(C(=O)c3ccco3)CC2)NC(=O)NC1c1ccc(C)cc1 (stereo not drawn),-63.2%
4,O=C(NCc1cccnc1)c1cccn2c(=O)c3sccc3nc12,-63.2%
5,CC(C)NC(=O)CSc1nnc(COc2ccccc2Cl)o1,9.76%
6,Cc1ccc(C(=O)NCC(=O)O)o1,-5.14%
7,Brc1ccc(-c2nnc3sc(CN4CCN(c5ccccc5)CC4)cn23)cc1,-1.83%
8,O=S(=O)(NN=C1CCCCCCC1)c1ccc(Br)cc1,4.3%
9,O=C(NCc1ccc(F)cc1)c1cc(-c2ccncc2)nc2ccccc12,-64.7%
10,Cc1ccc(C(=O)NCCCN2CCOCC2)cc1,3.81%
11,O=C(COc1ncnc2ccccc12)N1CCN(S(=O)(=O)c2ccc(Cl)cc2)CC1,-9.26%
12,COC(=O)C1=C(CCc2ccccc2)NC(=O)NC1c1ccc(Cl)cc1 (stereo not drawn),-9.59%
13,Cc1ccc2c(c1)nnn2C1CCN(S(=O)(=O)c2ccc(C(=O)NC3CCCC3)cc2)CC1,15.9%
14,N#Cc1ccc(C(=O)Nc2ccc([N+](=O)[O-])cc2)c(F)c1,4.42%
15,COc1ccc(C(=O)NCC(=O)OCc2ccc(F)cc2Cl)cc1OC,-1.96%
16,COc1ccc(N2CCc3c(C)nc4c(OC)cc(OC)cc4c32)cc1,-75%
17,CCCCC(=O)Nc1ccc2c(c1)nc(CCN1CCN(c3ccccn3)CC1)n2C,-56.5%
18,NC(=O)C1(N2CCCCC2)CCN(CC(=O)Nc2cc(Cl)ccc2Cl)CC1,-72%
19,O=C(NCc1ccc(F)cc1)c1cccnc1,9.37%
20,Cc1ccc2c(c1)nnn2C1CCN(CC(=O)NNC(=O)c2ccco2)CC1,37.1%
21,Cc1cccc(NC(=O)c2cccc(NC(=O)Cc3cccs3)c2)c1,4.72%

# Reference: publication PMC4336329 (PLoS ONE, 2015)
